# aSyn UTR act = Activators working through SNCA 5'UTR binding (MLPCN); alpha-synuclein 5'UTR reporter, activators screen; activity score, % (tested at 7.5 µM), hits read low; 300,000 tested, 7.1% active; AID 1814; in the data active = activity score below about -60%
# * = called active by the depositor. Only a sample is shown.
SMILES,aSyn UTR act
COc1ccc(NC2=C(NCCO)C(=O)c3ccccc3C2=O)cc1,-92*
Cc1cc2nc(-c3ccc(SCC(=O)Nc4ccc(S(=O)(=O)NC5CC5)cc4)nc3)[nH]c2cc1C,-116*
O=C(N/N=C/C(Cl)=C\c1ccccc1)c1ccco1,-224*
O=C(OCCN1C(=O)c2cccc3c(N4CCOCC4)ccc(c23)C1=O)c1ccc(Cl)cc1Cl,99
CC(=O)Nc1cc2nn(-c3ccccc3)nc2cc1Cl,-123*
O=C(Nc1nc2ccccc2s1)c1ccc(N2CCCCC2)c([N+](=O)[O-])c1,-67*
Cc1nc2ccccc2cc1OCc1ccc(Cl)cc1,-72*
CC(=O)Nc1ccc(SCCCC(=O)c2ccccc2)cc1,-161*
COc1cccc2cc(CC(=O)c3cc(C)ccc3C)c(=O)oc12,-116*
O=C(Nc1ccccc1)Nc1ccccn1,-126*
O=C(/C=C/c1ccco1)Nc1nnc(-c2ccco2)s1,-117*
O=C(CC(=O)c1ccccc1)Nc1ccc(Cl)cc1,-174*
CC(=O)c1c(C)[nH]c(C(=O)CSc2ccc(F)cc2)c1C,-182*
COc1ccc(CNc2ncc(-c3ccc(F)cc3)n2C)c2ccccc12,65
CCN(CC)CC#CC(OC)(c1ccccc1)c1ccccc1,-81*
COc1ccc(C(=O)Nc2cc(OC)cc(OC)c2)cc1,-62*
Cc1ccccc1C(=O)N/N=C/c1ccccn1,-80*
Clc1ccc(OCCCN2CCCCC2)c(Br)c1,-88*
CCOc1ccc(N(CC(=O)NCc2ccccc2OC)S(C)(=O)=O)cc1,-90*
OC1CCCN(C(=S)Nc2ccc(SC(F)F)cc2)C1 (stereo not drawn),-68*
CCOC(=O)c1sc2nc(NC(=O)C3CC3)sc2c1C,-201*
Nc1nc(N2CCN(c3ccccn3)CC2)nc2ccccc12,-118*
COc1ccc2oc(=O)c(-c3nc4ccccc4o3)cc2c1,-184*
O=C(c1cc(-c2ccc(Cl)cc2)on1)N1CCCCCC1,-148*
Cc1ccc(C)c(OCCn2cc(/C=C(\C#N)C(=O)NCc3ccco3)c3ccccc32)c1,52
SMILES,aSyn UTR act
Cc1ccc(C(=O)CC(=O)c2cc(Cl)ccc2O)cc1,-151*
CCCc1nnc(-c2ccc(OC)cc2)o1,-67*
O=C(CN1C(=O)c2ccccc2S1(=O)=O)c1ccc(Cl)cc1Cl,78
CCOc1ccc(NC(=O)c2ccc(Br)o2)c([N+](=O)[O-])c1,-129*
CCc1ccc(NC(=O)Cc2ccc(OC)cc2)cc1,-67*
CCN(CC(=O)Nc1ccc2c(c1)OCCO2)C(=O)c1ccc(Cl)cc1Cl,-112*
O=C(NCCc1ccccc1Cl)c1ccc2nc3ccccc3c(=O)n2c1,-100*
CN1CCc2c(sc(NC(=O)c3ccc4ccccc4c3)c2C(N)=O)C1,-108*
CC(C)C(=O)Nc1cccc(NC(=S)NC(=O)c2ccc3c(c2)OCO3)c1,-158*
COc1ccc(C(=O)Nc2ccccc2C(=O)Nc2cc(C)ccn2)cc1,-107*
O=C(Cn1c(=O)sc2ccccc21)NCc1ccccn1,-68*
N#Cc1ccccc1NC(=O)c1ccc(-c2ccccc2Cl)o1,-128*
O=[N+]([O-])c1cccc(-c2nnc(-c3ccc4c(c3)OCO4)o2)c1,-78*
CN(C)c1ccc(Nc2ccc([N+](=O)[O-])cn2)cc1,-162*
CCCN(C(=O)c1ccco1)c1nnc(-c2cccc(C)c2)s1,-143*
Cc1ccc(NC(=O)c2sc(Cl)nc2-c2ccccc2)cc1,-63*
COc1ccc(C(C)NC(=O)Nc2ccc(C(C)=O)cc2)cc1OC (stereo not drawn),-100*
O=C(Cc1ccccc1)Nc1ccc(-c2nnc(-c3ccco3)o2)cc1,-77*
CC(=O)Oc1ccc2cc(-c3ccccc3)c(=O)oc2c1,-163*
CC(=O)Oc1ccc(C(=O)[C@H]2[C@H]3C(=O)N(c4ccc(C)cc4)C(=O)[C@H]3[C@@H]3C=CC=NN32)cc1,-62*
COc1cc(C(=O)c2cocc2C(=O)c2ccc3c(c2)OCO3)cc(OC)c1OC,67
Cc1nc(S(=O)(=O)N(C)Cc2ccccc2)c(C#N)c(C)c1Cl,-118*
CCOCC(=O)Nc1nc2ccc(C)cc2s1,-85*
CCOc1ccc(C2=Nn3c(nnc3-c3ccccc3OC)SC2)cc1,109
c1ccc(CSc2nnc(-c3ccncc3)o2)cc1,-104*
SMILES,aSyn UTR act
O=C1Nc2cc(C(=O)NCCCN3CCCC3)ccc2S/C1=C/c1ccccc1F,-106*
CSc1nc2ccc3nc(NC(=O)c4ccccc4)sc3c2s1,-318*
C#CCSc1nnc(-c2ccc(C)cc2)o1,-164*
CCCCOC(=O)Nc1nnc(C(C)C)s1,-127*
Cc1cccc2nc3c(nc12)-c1ccccc1C3=O,-106*
CC1CCc2nc3sc4c(c3c(N)c2C1)CCCC4 (stereo not drawn),-132*
Cc1ccccc1Nc1nn2c(=O)c3ccccc3nc2s1,-155*
O=C(COc1ccc(Br)cc1Cl)NC1CCCCC1,-162*
c1ccc(CSCc2cn3ccsc3n2)cc1,-176*
COc1cccc(C(=O)Nc2nc3ccccc3[nH]2)c1,63
Cc1ccc(C)c(NC(=S)NNC(=O)c2csc(C(C)C)c2)c1,-100*
C/C(=C\c1ccc(N)cc1)c1nc2ccccc2[nH]1,-172*
CC(C)(C)c1ccc(C(=O)NCC(=O)OCC(=O)Nc2nc(-c3ccc(F)cc3)cs2)cc1,-175*
O=C(Nc1ccccc1)C1Cc2ccccc2CN1C(=O)c1ccco1 (stereo not drawn),-114*
COc1ccc(-c2ccc3c(N)c(C(=O)c4cccc(OC)c4)sc3n2)cc1,-71*
CCn1c(=O)c(C(=O)Nc2ccsc2C(=O)OC)c(O)c2ccccc21,-65*
O=S(=O)(c1ccc(Cl)s1)N1CCCc2cccc(O)c21,-125*
COc1cc(-c2onc3ccc(Br)cc23)cc(OC)c1OC,66
N#C/C(=C\c1ccc(N2CCOCC2)o1)C(=O)Nc1ccc(O)cc1,-101*
COc1cc2c(cc1NC(=O)COC(=O)[C@@H](NC(=O)c1ccccc1F)C(C)C)oc1ccccc12,-85*
CC(=O)Nc1ccc(NC(=O)CSc2ccc(-c3ccc4c(c3)OCO4)nn2)cc1,-66*
COc1cc(/C=N/n2cnnc2)ccc1OCc1ccc(C)cc1,-100*
C/C(=N\NC(=O)c1nn(C)c(C)c1Br)c1cccc(NC(=O)c2ccoc2C)c1,-71*
COc1ccc(CNC(=O)C(C)Sc2nc3ccccc3c(=O)n2CCCN2CCOCC2)cc1 (stereo not drawn),38
O=C(COc1ccc([N+](=O)[O-])cc1)NNC(=O)c1cccs1,-78*
SMILES,aSyn UTR act
Fc1ccc(CSc2nnc(-c3ccccn3)o2)cc1,-196*
Cc1cccc(C(=O)NC2=NCCS2)c1,-56*
COc1ccc(/C(C)=N/Nc2cccc(C(=O)O)c2)cc1OC,-113*
COc1cccc(NC(=O)c2ccc3c(c2)CCN3S(C)(=O)=O)c1,-118*
CC(=O)Nc1ccc(OCc2cccc3ccccc23)cc1,92
Cn1cccc1C(=O)NNC(=O)c1ccccc1Br,-97*
COc1ccc(OC)c(NC(=O)c2cc(-c3cc(C)ccc3O)n[nH]2)c1,-104*
NC(=O)c1c(NC(=O)c2ccccc2)sc2c1CCc1ccccc1-2,-211*
N#Cc1cn(-c2ccccc2)nc1-c1ccc2c(c1)OCCO2,-184*
Cc1ccc(N=Cc2cc(C)n(C3CCCC3)c2C)cc1,-155*
COCc1cc(C)nc(SCC(=O)Nc2ccc3c(c2)OCCO3)c1C#N,-86*
O=C(NCCc1ccccc1)/C(=N\O)c1ccccc1,-107*
O=C(Nc1nnc(C2CCCO2)s1)c1cccs1 (stereo not drawn),-90*
O/N=C/c1ccc(OCc2ccccc2)c(Cl)c1,-104*
